Drawing on the supplement of paper PMC8866396, this text covers cell viability for 32 compounds.

Structures are written as SMILES. ± gives the standard deviation of the averaged measurements.

The assay has as its system IL-6-GFP PC-9. Nature of the assay: cell viability (CCK-8 OD) relative to DMSO control (fraction of control); higher = more viable cells. Conditions: compound concentration: 10 uM; treatment time: 48 h. The method in brief: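 PC-9 and PC-9GR lung cancer cells carrying a lentiviral construct that overexpresses IL-6-GFP were seeded in 96-well plates at 3000 cells/well. Every compound in a purchased 510-compound library was applied at a final 10 μM for 48 h, and a parallel set of plates was kept for GFP imaging. Cell viability was read by CCK-8 absorbance, taking each well's optical density as a ratio to the vehicle control well. Two independent replicates were run.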
Regarding `CC(C)C12OC1C1OC13C1(C)CCC4=C(COC4=O)C1CC1OC13C2O` (configuration not stated) [Triptolide (PG490)], the cell viability worked out at 0.447 ± 0.12.

In turn, `CC(C)(C)NCC(O)c1ccccc1Cl.Cl` (configuration not stated) [Tulobuterol hydrochloride] registered a cell viability of 1.08 ± 0.15.

For `NC(Cc1ccc(N(CCCl)CCCl)cc1)C(=O)O` (configuration not stated) [Melphalan], the cell viability stood at 0.891 ± 0.076.

`O=P1(NCCCl)OCCCN1CCCl` (configuration not stated) [Ifosfamide] gave a cell viability of 0.8 ± 0.02.

Regarding `Cc1c(N)nc(C(CC(N)=O)NCC(N)C(N)=O)nc1C(=O)NC(C(=O)NC(C)C(O)C(C)C(=O)NC(C(=O)NCCc1nc(-c2nc(C(=O)NCCC[S+](C)C)cs2)cs1)C(C)O)C(OC1OC(CO)C(O)C(O)C1OC1OC(CO)C(O)C(OC(N)=O)C1O)c1c[nH]cn1.O=S(=O)([O-])O` (configuration not stated) [Bleomycin sulfate], the cell viability amounted to 0.473 ± 0.051.

Take `Cc1cccc(C(C)c2c[nH]cn2)c1C.Cl` (configuration not stated) [Medetomidine HCl]: the cell viability amounted to 1.09 ± 0.011.

On to `O=C(O)CCCc1ccc(N(CCCl)CCCl)cc1` [Chloroambucil], for which the cell viability amounted to 0.97 ± 0.18.

As for `COc1cc2c(c(OC)c1OC)-c1ccc(OC)c(=O)cc1C(NC(C)=O)CC2` (configuration not stated) [Colchicine], the cell viability worked out at 0.686 ± 0.078.

`O=C(O)c1nn(Cc2ccc(Cl)cc2Cl)c2ccccc12` [Lonidamine] returned a cell viability of 1.19 ± 0.13.

Consider `O=C(O)C1C2CCC(O2)C1C(=O)[O][Na]` (configuration not stated) [Sodium Demethylcantharidate], for which the cell viability is 1.31 ± 0.083.

Regarding `CC1CCC2N(C1)CC1C3CC4C(CC(O)C5CC(O)CCC54C)C3CCC1C2(C)O` (configuration not stated) [Peimine], the cell viability worked out at 1.211 ± 0.0049.

Turning to `COC1=CC2C3Cc4ccc(OC)c(O)c4C2(CCN3C)CC1=O.Cl` (configuration not stated) [Sinomenine hydrochloride], the cell viability is 1.28 ± 0.086.

`c1ccc2c(c1)Sc1ccccc1N2CC1CN2CCC1CC2` (configuration not stated) [Mequitazine] registered a cell viability of 1.01 ± 0.021.

Turning to `CCC1(O)C(=O)OCc2c1cc1n(c2=O)Cc2c-1nc1ccccc1c2CCNC(C)C.Cl` (configuration not stated) [Belotecan (CKD-602) hydrochloride], the cell viability was determined as 0.349 ± 0.055.

`CC(C)C12OC1C1OC13C1(C)CCC4=C(COC4=O)C1CC1OC13C2=O` (configuration not stated) [Triptonide] gave a cell viability of 0.467 ± 0.063.

`CCC1(O)C(=O)OCc2c1cc1n(c2=O)Cc2cc3ccccc3nc2-1` (configuration not stated) [Camptothecin] yielded a cell viability of 0.364 ± 0.036.

`CC1CC(=O)CC2CCC3C4CCC(O)C4(C)CCC3C12C` (configuration not stated) [Mesterolone] gave a cell viability of 1.21 ± 0.12.

Regarding `C=CCN1CC(C(=O)N(CCCN(C)C)C(=O)NCC)CC2c3cccc4[nH]cc(c34)CC21` (configuration not stated) [Cabergoline], the cell viability turned out to be 1.05 ± 0.21.

As for `Cn1cc(C2=C(c3cn(C4CCN(Cc5ccccn5)CC4)c4ccccc34)C(=O)NC2=O)c2ccccc21`, the cell viability stood at 1.09 ± 0.16.

`CC12CCC3C(CCC4=C(O)C(=O)CCC43C)C1CCC2=O` (configuration not stated) [Formestane] came in with a cell viability of 0.466 ± 0.055.

`CN(C)NC(=O)CCC(=O)O` [Daminozide] registered a cell viability of 1.28 ± 0.05.

Compound `CC(C)[N+](C)(CCC(C(N)=O)(c1ccccc1)c1ccccc1)C(C)C.[I-]` [Isopropamide Iodide] gave a cell viability of 0.841 ± 0.16.

On to `CCC1=CC2CN3CCc4c([nH]c5ccccc45)C(C(=O)OC)(C2)C13` (configuration not stated) [Catharanthine], for which the cell viability came out at 1.1 ± 0.1.

`CC12CCC3c4ccc(OC(=O)N(CCCl)CCCl)cc4CCC3C1CCC2OP(=O)([O-])[O-].[Na+].[Na+]` (configuration not stated) [Estramustine phosphate sodium] displayed a cell viability of 1.01 ± 0.25.

As for `Cl.Cn1c(CCCC(=O)O)nc2cc(N(CCCl)CCCl)ccc21` [Bendamustine HCl], the cell viability was determined as 1.2 ± 0.11.

The compound `COC1=CC2C3Cc4ccc(OC)c(O)c4C2(CCN3C)CC1=O` (configuration not stated) [Sinomenine] came in with a cell viability of 1.19 ± 0.097.

In turn, `COc1cc2c(cc1O)CC1c3c(cc(O)c(OC)c3-2)CCN1C` (configuration not stated) [Boldine] yielded a cell viability of 1.05 ± 0.11.

Consider `Cn1c(CCCC(=O)O)nc2cc(N(CCCl)CCCl)ccc21` [Bendamustine], for which the cell viability was determined as 1.02 ± 0.18.

`COc1cc(C2c3cc4c(cc3C(O)C3COC(=O)C23)OCO4)cc(OC)c1OC` (configuration not stated) [Picropodophyllin (PPP)] gave a cell viability of 0.603 ± 0.07.

With `O=c1c2ccccc2[se]n1-c1ccccc1` [Ebselen], the cell viability is 1.36 ± 0.22.

On to `COC(=O)CC(O)(CCC(C)(C)O)C(=O)OC1C(OC)=CC23CCCN2CCc2cc4c(cc2C13)OCO4` (configuration not stated) [Harringtonine], for which the cell viability worked out at 0.323 ± 0.058.

Compound `O.O=P1(N(CCCl)CCCl)NCCCO1` (configuration not stated) [Cyclophosphamide Monohydrate] had a cell viability of 1.2 ± 0.029.
